# Results as given in PubChem BioAssay (NCATS).
# Inconclusive results are not listed. A call without a number means that no potency is given here. Activity calls are given as the source filed them. Unless noted, calls follow the shape of the dose curve; as a rule, active = well fitted curve in the direction sought with a large enough effect; inconclusive = small, poorly fitted or top-dose-only effect, or another doubt; inactive = no such curve, though single readings can be large; an effect the other way counts as inactive or inconclusive.
# Experiments:
# [1] = target: Cytochrome P450 1A2 (Homo sapiens) (UniProt P05177); experiment: p450-cyp1a2 (AID 410; calls by dose curve)
# Chain of Cytochrome P450 1A2 (Homo sapiens) (P05177 whole entry, looked up): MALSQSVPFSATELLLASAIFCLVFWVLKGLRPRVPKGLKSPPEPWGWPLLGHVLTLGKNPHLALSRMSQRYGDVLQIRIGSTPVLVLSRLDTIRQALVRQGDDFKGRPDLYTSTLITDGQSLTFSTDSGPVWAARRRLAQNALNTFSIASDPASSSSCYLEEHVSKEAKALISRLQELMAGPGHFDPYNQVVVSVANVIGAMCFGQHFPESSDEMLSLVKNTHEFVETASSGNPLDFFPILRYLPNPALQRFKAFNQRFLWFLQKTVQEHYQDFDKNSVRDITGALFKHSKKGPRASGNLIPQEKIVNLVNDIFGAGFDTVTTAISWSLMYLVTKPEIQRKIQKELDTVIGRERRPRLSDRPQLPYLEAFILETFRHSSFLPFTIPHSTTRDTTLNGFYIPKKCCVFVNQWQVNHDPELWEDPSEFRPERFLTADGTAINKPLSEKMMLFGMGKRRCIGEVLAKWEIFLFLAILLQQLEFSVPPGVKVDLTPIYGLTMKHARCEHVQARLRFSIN
# Method in brief: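 Luminescent demethylation readout: Luciferin-ME (100uM, equal to Km) turned over by 20nM CYP1A2 for 60 min at room temperature after NADPH regeneration addition, following 10 min compound preincubation. Normalization used 57 uM furafylline as full inhibition.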
# [2] = target: Glucocorticoid receptor (Homo sapiens) (UniProt P04150); experiment: GR-GFP Redistribution (AID 450;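 active = compounds whose dose series gives a full or clear partial fitted curve of increased nuclear translocation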; also: potency is read from the fitted curve at half-maximal effect); settings: U2OS GR-GFP nuclear translocation, laser cytometry, 2 h
# Chain of Glucocorticoid receptor (Homo sapiens) (P04150 whole entry, looked up, the tested form may be a part): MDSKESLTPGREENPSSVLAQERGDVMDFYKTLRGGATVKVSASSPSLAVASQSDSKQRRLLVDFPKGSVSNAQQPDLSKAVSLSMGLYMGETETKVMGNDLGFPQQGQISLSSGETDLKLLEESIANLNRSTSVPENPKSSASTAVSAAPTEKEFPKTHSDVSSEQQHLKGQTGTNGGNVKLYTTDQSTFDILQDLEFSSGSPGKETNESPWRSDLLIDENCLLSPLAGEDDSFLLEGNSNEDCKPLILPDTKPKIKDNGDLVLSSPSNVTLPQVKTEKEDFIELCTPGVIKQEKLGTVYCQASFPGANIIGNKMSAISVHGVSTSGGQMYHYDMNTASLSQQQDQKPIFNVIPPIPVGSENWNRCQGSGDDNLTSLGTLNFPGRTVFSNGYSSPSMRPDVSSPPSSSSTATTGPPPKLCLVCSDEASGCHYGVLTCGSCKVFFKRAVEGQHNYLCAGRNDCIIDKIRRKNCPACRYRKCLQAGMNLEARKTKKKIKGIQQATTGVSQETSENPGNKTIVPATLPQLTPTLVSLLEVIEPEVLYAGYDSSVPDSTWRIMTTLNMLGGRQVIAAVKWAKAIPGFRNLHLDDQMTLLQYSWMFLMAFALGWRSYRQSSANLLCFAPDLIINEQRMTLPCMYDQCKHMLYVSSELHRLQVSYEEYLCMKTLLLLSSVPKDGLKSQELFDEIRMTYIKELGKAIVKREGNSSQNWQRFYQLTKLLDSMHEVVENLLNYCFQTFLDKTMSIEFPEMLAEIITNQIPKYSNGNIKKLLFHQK
# [3] = target: Glucocorticoid receptor (Homo sapiens) (UniProt P04150); experiment: GR-EFC Redistribution (AID 451; calls by dose curve; also: potency is read from the fitted curve at half-maximal effect); settings: CHO-K1 GR-EFC translocation, beta-gal luminescence, 2 h
# Method in brief: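 CHO-K1 cells expressing nuclear EA and GR-ED fragments of b-gal; compounds titrated up to 46 uM final, 2 h at 37 C. GR nuclear translocation read as complemented b-gal luminescence after 1 h RT detection.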
# [4] = target: Mitogen-activated protein kinase 10 (Mus musculus) (UniProt Q61831); experiment: JNK3 AlphaScreen Assay (AID 530; active = well fitted curve in either direction with a large enough effect, not every such curve was filed as active;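 also: kinase came from lysate of stimulated human HepG2 cells; signal reports phosphorylation of biotinylated GST-cJun 1-79 at Ser73 with 10 µM ATP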)
# Method in brief: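 Activity was read by AlphaScreen after JNK3-containing HepG2 lysate (cytokine pre-activated) phosphorylated biotinylated GST-cJun with 10 uM ATP at room temperature. Phospho-Ser73 cJun antibody with Protein-A acceptor beads provided detection.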
# [5] = target: 3',5'-cyclic-AMP phosphodiesterase 4B (Homo sapiens) (UniProt Q07343); experiment: qHTS Assay for Inhibitors of PDE-IV (AID 607; active = well fitted activation curve with a large enough effect in the main read-out, with a control signal flat, not every such curve was filed as active)
# Method in brief: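 ACTOne HEK293 cells carry a modified cAMP-gated CNG channel and express endogenous PDE4; plated 1000 cells/well, compounds up to 22.9 uM final. Membrane-potential dye fluorescence (ex 535/em 590) was read; parental cells received 10 uM forskolin + 100 uM RO 20-1724.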
# [6] = target: Ubiquitin carboxyl-terminal hydrolase 1 (Homo sapiens) (UniProt O94782); experiment: Inhibitors of USP1/UAF1: Pilot qHTS (AID 504865);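 also: rhodamine fluorescence freed from ubiquitin-rhodamine substrate followed over time; top concentration of the series differs between compounds; nearly all actives have a fitted effect of over 35% in size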
# Chain of Ubiquitin carboxyl-terminal hydrolase 1 (Homo sapiens) (O94782 whole entry, looked up): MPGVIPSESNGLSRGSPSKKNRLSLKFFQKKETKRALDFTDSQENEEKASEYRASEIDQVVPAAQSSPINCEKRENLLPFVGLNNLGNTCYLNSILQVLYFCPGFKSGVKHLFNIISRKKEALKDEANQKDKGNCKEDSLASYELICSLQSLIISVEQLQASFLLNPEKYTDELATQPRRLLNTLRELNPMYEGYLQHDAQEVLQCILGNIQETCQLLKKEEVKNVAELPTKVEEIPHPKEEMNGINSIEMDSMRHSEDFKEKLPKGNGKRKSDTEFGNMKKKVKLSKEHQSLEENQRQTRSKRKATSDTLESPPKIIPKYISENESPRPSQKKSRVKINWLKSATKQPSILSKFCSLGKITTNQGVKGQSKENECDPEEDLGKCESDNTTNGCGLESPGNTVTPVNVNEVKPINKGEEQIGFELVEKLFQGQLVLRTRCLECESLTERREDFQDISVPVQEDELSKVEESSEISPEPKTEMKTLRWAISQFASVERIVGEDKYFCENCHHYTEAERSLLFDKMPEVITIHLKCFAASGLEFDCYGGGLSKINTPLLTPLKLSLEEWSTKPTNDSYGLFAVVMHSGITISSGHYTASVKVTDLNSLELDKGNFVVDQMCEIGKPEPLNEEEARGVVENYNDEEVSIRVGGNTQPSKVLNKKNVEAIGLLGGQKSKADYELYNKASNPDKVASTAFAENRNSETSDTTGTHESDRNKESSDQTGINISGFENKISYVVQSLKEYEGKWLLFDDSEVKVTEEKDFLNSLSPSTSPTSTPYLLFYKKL
# Method in brief: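 In 50mM HEPES pH 7.8 containing 0.5mM EDTA, 1mM TCEP, 0.1 mg/ml BSA and 0.01% Tween-20, 1nM USP1/UAF1 is exposed to compound for 15 min, then Ub-Rho (150nM final) is added and fluorescence is read over time.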
# [7] = target: DNA dC->dU-editing enzyme APOBEC-3G (Homo sapiens) (UniProt Q9HC16); experiment: qHTS for inhibitors of Vif-A3G interactions: Validation (AID 588379)
# Chain of DNA dC->dU-editing enzyme APOBEC-3G (Homo sapiens) (Q9HC16 whole entry, looked up): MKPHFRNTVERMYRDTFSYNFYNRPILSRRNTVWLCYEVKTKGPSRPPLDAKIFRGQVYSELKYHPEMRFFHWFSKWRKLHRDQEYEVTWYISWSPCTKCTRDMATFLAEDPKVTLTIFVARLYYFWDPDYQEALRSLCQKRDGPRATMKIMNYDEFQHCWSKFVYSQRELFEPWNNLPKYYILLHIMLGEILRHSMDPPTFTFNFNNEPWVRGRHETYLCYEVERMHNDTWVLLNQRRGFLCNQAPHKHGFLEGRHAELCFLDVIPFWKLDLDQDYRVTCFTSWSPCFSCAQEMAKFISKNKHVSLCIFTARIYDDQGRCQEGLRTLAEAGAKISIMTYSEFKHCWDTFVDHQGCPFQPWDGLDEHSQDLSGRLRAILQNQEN
# Method in brief: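 Yellow fluorescence (Ex 488, Em 500-530) of Vif-coexpressing HeLa A3G-eYFP cells, scanned by Acumen cytometer, reports blocked A3G degradation. Cells plated at 700/well overnight at 37 deg C before compound addition, then a further overnight compound incubation at 37 deg C.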
# [8] = tested on: Zika virus NS2B-NS3 protease; experiment: Primary screen GU AMC qHTS for Zika virus inhibitors (AID 1347154); also: nearly all actives have a fitted effect of over 70% in size
# Method in brief: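 Unlinked Zika NS2B hydrophilic domain–NS3 protease complex at 25 nM in 10 mM Tris-HCl pH 8.0, 0.01% Tween 20, with an AMC peptide substrate. Fluorescence change (340/450 nm) over 15 min at room temperature, normalized to controls, fitted to 4-parameter Hill.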
# [9] = target: Cytochrome P450 3A4 (Homo sapiens) (UniProt P08684); experiment: qHTS Assay for Inhibitors and Substrates of Cytochrome P450 3A4 (AID 884); also: nearly all actives have a fitted effect of over 50% in size
# Chain of Cytochrome P450 3A4 (Homo sapiens) (P08684 whole entry, looked up): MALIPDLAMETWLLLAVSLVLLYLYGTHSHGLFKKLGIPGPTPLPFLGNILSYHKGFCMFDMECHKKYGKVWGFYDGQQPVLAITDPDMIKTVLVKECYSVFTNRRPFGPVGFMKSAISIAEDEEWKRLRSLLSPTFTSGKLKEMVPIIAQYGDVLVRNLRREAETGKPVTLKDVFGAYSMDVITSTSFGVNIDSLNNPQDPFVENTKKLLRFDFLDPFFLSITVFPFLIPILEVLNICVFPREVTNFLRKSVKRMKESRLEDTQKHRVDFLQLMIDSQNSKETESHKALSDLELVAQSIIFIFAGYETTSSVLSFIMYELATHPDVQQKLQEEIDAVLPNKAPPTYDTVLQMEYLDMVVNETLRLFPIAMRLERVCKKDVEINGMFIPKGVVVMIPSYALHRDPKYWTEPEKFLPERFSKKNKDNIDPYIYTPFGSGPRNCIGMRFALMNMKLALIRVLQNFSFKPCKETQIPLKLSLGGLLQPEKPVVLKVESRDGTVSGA
# Method in brief: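 Luminescent readout of luciferin produced by CYP3A4 (20 nM) dealkylation of Luciferin-PPXE, 25 uM (its KM). NADPH-driven reaction ran 60 min at RT after 10 min compound preincubation; data scaled to 57 uM ketoconazole as 100% inhibition.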
# [10] = target: Cytochrome P450 3A4 (Homo sapiens) (UniProt P08684); experiment: qHTS Assay for Activators of Cytochrome P450 3A4 (AID 885); also: potency is read from the fitted curve at half-maximal effect; nearly all actives have a fitted effect of over 65% in size
# Method in brief: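 CYP3A4 activity: Luciferin-PPXE O-dealkylation, 25uM substrate, 200mM KPO4, RT throughout. Read-out is luciferase luminescence; higher values reflect activation.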
# [11] = qHTS Assay for Lipid Storage Modulators (AID 1519; calls by dose curve); settings: Drosophila S3 cells, BODIPY lipid droplet/cell ratio, laser cytometry, cells loaded with oleic acid
# Method in brief: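 Cells seeded at 5,000 per well were treated with compounds over a concentration series and loaded with oleic acid (400 uM, as added). Lipid droplet fluorescence (488 nm excitation, 500-530 nm channel) was read by laser-scanning cytometry and normalized to 20 uM Triacsin C.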
# [12] = Confirmatory screen GU Rhodamine qHTS for Zika virus inhibitors qHTS (AID 1347157); also: nearly all actives have a fitted effect of over 70% in size; also: potency is read from the fitted curve at half-maximal effect
# Method in brief: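 Buffer 10 mM Tris-HCl pH 8.0, 0.01% Tween 20. Unlinked protease 25 nM; compound preincubation 15 min, RT, protected from light. Substrate Rhod110, 1.5 microM; ~15% conversion in 15 min.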
# [13] = ZIKV-mCherry secondary qHTS for Zika virus inhibitors (AID 1347158); also: top concentration of the series differs between compounds
# Method in brief: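 Percent infection is the share of Hoechst-identified Vero nuclei with mCherry signal above 450 RFU (3 SD over negative controls). Cells were infected with recombinant ZIKV-mCherry at MOI 1 after compound addition and imaged 48–72 h later.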
# [14] = Confirmatory screen NINDS Rhodamine qHTS for Zika virus inhibitors (AID 1347161); also: nearly all actives have a fitted effect of over 60% in size; also: potency is read from the fitted curve at half-maximal effect;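 as to activity change, negative = inhibition: purified Zika NS2B-NS3 protease with linked NS2B cofactor domain and Rhodamine110 peptide substrate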
# Method in brief: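 Rhodamine110-peptide cleavage (1.5 µM substrate) by 25 nM linked NS2B-NS3 enzyme at pH 8.0 (Tris, Tween 20), after 15 min RT preincubation with compounds; 15-min fluorescence change normalized to controls and Hill-fitted.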
# [15] = tested on: Zika virus NS2B-NS3 protease (linked); experiment: 384 well plate NINDS AMC confirmatory qHTS for Zika virus inhibitors (AID 1347163); also: potency is read from the fitted curve at half-maximal effect; nearly all actives have a fitted effect of over 50% in size
# Method in brief: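 Fluorescence at 355/460 nm was read after 25 minutes of cleavage of 30 microM Ac-VKTGKR-AMC at room temperature, in the dark. Before substrate addition, compounds (up to 1 mM final) sat ~15 minutes with 5, 30 or 60 nM linked protease. Signals were normalized to no-enzyme and no-inhibitor wells.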
# [16] = tested on: Zika virus NS2B-NS3 protease (linked construct); experiment: 384 well plate NINDS Rhodamine confirmatory qHTS for Zika virus inhibitors (AID 1347164);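 also: fluorescence from protease cleavage of Ac-LKRR-rhodamine 110 substrate; top concentration of the series differs between compounds; nearly all actives have a fitted effect of over 65% in size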
# Method in brief: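 Enzyme (final 5/30/60 nM) + cpd (DMSO), ~15 min; add Ac-LKRR-Rd 10 microM final; 25 min RT, dark; FI ex 485/em 538; normalized to no-enzyme, no-inhibitor ctrls; aprotinin intraplate ctrl.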
# [17] = Tertiary RLuc qRT-PCR qHTS assay for Zika virus inhibitors (AID 1347169); also: top concentration of the series differs between compounds; nearly all actives have a fitted effect of over 55% in size
# Method in brief: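 Vero, 1,000 cells/well, o/n 37 C; cpd pinned in DMSO; ZIKV-RLuc Cambodian, MOI 1-2, 48-72 h 37 C; live-cell RLuc substrate, lum read at 1-1.5 h.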
# [18] = target: Rap guanine nucleotide exchange factor 3 (Homo sapiens) (UniProt O95398); experiment: Confirmatory qHTS for antagonist of cAMP-regulated guanine nucleotide exchange factor 3 (EPAC1) (AID 1645880); also: potency is read from the fitted curve at half-maximal effect; nearly all actives have a fitted effect of over 55% in size
# Chain of Rap guanine nucleotide exchange factor 3 (Homo sapiens) (O95398 whole entry, looked up): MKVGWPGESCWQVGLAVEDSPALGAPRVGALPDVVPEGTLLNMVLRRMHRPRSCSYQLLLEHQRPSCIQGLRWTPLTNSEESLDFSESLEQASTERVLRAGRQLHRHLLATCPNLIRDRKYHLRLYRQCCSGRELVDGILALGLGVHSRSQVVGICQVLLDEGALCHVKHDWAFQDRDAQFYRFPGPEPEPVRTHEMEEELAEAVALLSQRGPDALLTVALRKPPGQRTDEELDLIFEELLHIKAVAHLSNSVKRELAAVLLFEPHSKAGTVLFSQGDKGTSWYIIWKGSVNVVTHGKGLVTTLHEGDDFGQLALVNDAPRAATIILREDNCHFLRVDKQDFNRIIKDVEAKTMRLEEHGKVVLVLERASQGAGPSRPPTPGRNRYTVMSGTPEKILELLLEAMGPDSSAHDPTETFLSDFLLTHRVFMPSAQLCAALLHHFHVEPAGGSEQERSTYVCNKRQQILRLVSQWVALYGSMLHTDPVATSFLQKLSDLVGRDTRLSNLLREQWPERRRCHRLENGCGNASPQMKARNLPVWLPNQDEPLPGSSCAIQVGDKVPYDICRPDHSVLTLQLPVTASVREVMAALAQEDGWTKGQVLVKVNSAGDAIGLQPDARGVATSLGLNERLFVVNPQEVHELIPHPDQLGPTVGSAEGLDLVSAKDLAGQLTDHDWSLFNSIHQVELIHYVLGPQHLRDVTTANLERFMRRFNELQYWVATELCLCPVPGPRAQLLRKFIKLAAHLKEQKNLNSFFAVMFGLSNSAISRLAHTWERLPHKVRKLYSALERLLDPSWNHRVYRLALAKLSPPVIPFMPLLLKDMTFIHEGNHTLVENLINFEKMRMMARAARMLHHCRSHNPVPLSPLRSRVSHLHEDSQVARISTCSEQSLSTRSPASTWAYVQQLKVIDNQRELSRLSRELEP
# Method in brief: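 Released BODIPY-GDP fluoresces less than Rap1-bound BODIPY-GDP; the signal is followed at 480/540 nm at 5-min intervals over 30 min, after 5 min at room temperature. Reactions contain 100 nM EPAC1, 250 nM RAP1B-BODIPY-GDP and 50 uM GDP; results are normalized to ATA and DMSO.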
# [19] = target: Rap guanine nucleotide exchange factor 3 (Homo sapiens) (UniProt O95398); experiment: Confirmatory qHTS for agonist of cAMP-regulated guanine nucleotide exchange factor 3 (EPAC1) (AID 1645881);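 also: EPAC1 catalysed release of BODIPY-GDP from Rap1B seen as fluorescence loss; nearly all actives have a fitted effect of over 75% in size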
# [20] = target: Rap guanine nucleotide exchange factor 4 (Homo sapiens) (UniProt Q8WZA2); experiment: Confirmatory qHTS for agonist of cAMP-regulated guanine nucleotide exchange factor 4 (EPAC2) (AID 1645884);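 also: nucleotide exchange releases bodipy-GDP from Rap1 and this lowers its fluorescence; nearly all actives have a fitted effect of over 65% in size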
# Chain of Rap guanine nucleotide exchange factor 4 (Homo sapiens) (Q8WZA2 whole entry, looked up): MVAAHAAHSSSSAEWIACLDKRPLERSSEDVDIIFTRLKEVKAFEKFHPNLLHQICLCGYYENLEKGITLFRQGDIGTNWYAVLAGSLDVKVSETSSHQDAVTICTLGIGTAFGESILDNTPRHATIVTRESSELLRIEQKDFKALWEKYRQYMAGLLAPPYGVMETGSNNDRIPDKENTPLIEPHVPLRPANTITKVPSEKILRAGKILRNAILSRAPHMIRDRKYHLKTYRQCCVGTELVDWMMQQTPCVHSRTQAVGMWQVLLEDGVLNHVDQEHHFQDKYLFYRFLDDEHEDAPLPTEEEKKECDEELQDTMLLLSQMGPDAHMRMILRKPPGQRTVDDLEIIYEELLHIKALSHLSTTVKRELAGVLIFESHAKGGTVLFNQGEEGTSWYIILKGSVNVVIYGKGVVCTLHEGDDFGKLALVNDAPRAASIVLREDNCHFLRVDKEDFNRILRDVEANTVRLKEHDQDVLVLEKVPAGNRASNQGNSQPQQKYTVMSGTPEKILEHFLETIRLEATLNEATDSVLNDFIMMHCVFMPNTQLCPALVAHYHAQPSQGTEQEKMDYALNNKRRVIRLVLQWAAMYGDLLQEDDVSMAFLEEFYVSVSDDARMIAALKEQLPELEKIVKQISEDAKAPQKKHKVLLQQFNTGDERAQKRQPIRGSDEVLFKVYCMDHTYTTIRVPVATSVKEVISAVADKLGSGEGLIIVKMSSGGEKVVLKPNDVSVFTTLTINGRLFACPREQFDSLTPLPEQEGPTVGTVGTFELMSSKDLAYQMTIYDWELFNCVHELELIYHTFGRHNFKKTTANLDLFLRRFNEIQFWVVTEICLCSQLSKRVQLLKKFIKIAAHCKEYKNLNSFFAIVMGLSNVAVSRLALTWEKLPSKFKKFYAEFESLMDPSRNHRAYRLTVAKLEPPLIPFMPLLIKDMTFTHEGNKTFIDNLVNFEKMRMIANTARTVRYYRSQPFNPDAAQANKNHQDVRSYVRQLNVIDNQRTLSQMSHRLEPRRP
# [21] = target: Rap guanine nucleotide exchange factor 4 (Homo sapiens) (UniProt Q8WZA2); experiment: Confirmatory qHTS for antagonist of cAMP-regulated guanine nucleotide exchange factor 4 (EPAC2) (AID 1645885); also: nearly all actives have a fitted effect of over 25% in size
# [22] = target: Rap guanine nucleotide exchange factor 3 (Homo sapiens) (UniProt O95398); experiment: Counterscreen qHTS for antagonist of cAMP-regulated guanine nucleotide exchange factor 3 (EPAC1) (AID 1645888)
# Method in brief: (§1)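 Rap1B–BODIPY-GDP (250 nM) with 50 uM GDP; compounds pin-transferred to 9.74 nM–152 uM final (activator) or from 7.32 nM upwards (inhibitor). Fluorescence Ex/Em 480/540 nm read at 5 and 30 min, then after adding cAMP or buffer, at room temperature.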
# [23] = target: Rap guanine nucleotide exchange factor 3 (Homo sapiens) (UniProt O95398); experiment: Counterscreen qHTS for agonist of cAMP-regulated guanine nucleotide exchange factor 3 (EPAC1) (AID 1645889); also: nearly all actives have a fitted effect of over 40% in size
# Method in brief: as §1
smiles,measurement,setting,value
OC[C@H]1NC[C@@H](O)[C@@H](O)[C@H]1O,Potency,[1],inactive
same,Potency,[2],> 46 µM (inactive)
same,Potency,[3],> 46 µM (inactive)
same,Potency,[4],inactive
same,Potency,[5],inactive
same,Potency,[6],inactive
same,Potency,[7],inactive
same,Potency,[8],inactive
Cc1c(C2CCN(CCc3ccccc3)CC2)noc1-c1ccc(Cl)cc1,Potency,[2],> 46 µM (inactive)
same,Potency,[3],> 46 µM (inactive)
same,Potency,[4],inactive
same,Potency,[9],inactive
same,Potency,[10],15.8 µM (active)
same,Potency,[6],inactive
same,Potency,[7],inactive
same,Potency,[8],inactive
C[N+](C)(C)CCCCCNCC12CC3CC(CC(C3)C1)C2,Potency,[1],inactive
same,Potency,[3],> 46 µM (inactive)
same,Potency,[4],inactive
same,Potency,[5],inactive
same,Potency,[6],inactive
same,Potency,[7],inactive
same,Potency,[8],inactive
O=C(OC1Cc2c(O)cc(O)cc2OC1c1cc(O)c(=O)c2c(O)c(O)cc(C3Oc4cc(O)cc(O)c4CC3OC(=O)c3cc(O)c(O)c(O)c3)c2c1)c1cc(O)c(O)c(O)c1 (stereo unspecified),"activity change, negative = inhibition",[11]; at 57.5 µM (top of the series),15% (inactive)
same,max response,[11]; measured here: cell count channel max response,-10.5%
same,max response,[11]; measured here: lipid channel max response,7.68%
same,Potency,[12],5.01 µM (active)
same,Potency,[13],inactive
same,Potency,[14],11.2 µM (active)
same,Potency,[15],2.24 µM (active)
same,Potency,[16],inactive
Cc1ccc(OCC(=O)Nc2ccccc2C(=O)OCc2cc(=O)n3nc(C4CC4)sc3n2)cc1,Potency,[12],inactive
same,Potency,[14],inactive
COc1ccc(NS(=O)(=O)c2ccc3c(c2)[C@H]2C=CC[C@H]2[C@@H](c2ccc(C(=O)O)cc2)N3)cc1,Potency,[12],20 µM (active)
same,Potency,[13],inactive
same,Potency,[15],79.4 µM (active)
same,Potency,[17],inactive
same,Potency,[18],19 µM (active)
same,outcome,[19],inactive
same,outcome,[20],inactive
same,Potency,[21],inactive
same,outcome,[22],inactive
same,Potency,[23],inactive
Cc1cccc(CCN2CCC(C(=O)c3ccc(NS(C)(=O)=O)cc3)CC2)n1,Potency,[6],inactive
same,Potency,[7],inactive
same,Potency,[8],inactive
